# NS1 function inh: qHTS Assay for Inhibitors of Influenza NS1 Protein Function; Potency, µM (highest dose often 46.1 µM); hit rate 0.4% among 270,000; AID 2326, 2010; calls by dose curve; further: actives are rising curves; nearly all actives have a fitted effect of over 50% in size
#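 S. cerevisiae expressing influenza A NS1, grown in glucose, washed, then diluted 1:100 into pH 6.0 -URA galactose medium with 23 nl compound. Growth recovery read as OD600; NS1-free strain serves as control.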
# Shiga toxin inh: A qHTS for Small Molecule Inhibitors of Shiga Toxin. Vero cells, Shiga toxin protein synthesis inhibition reporter. inhibition, % at 38.7 µM. hit rate 9.2% among 290,000; in the data active means inhibition mostly above about 28%, no sharp cut-off; inactive means mostly below about 43%
# CHX counter: Cycloheximide Counterscreen for Small Molecule Inhibitors of Shiga Toxin | AID 2314, 2010 | cell reporter, cycloheximide protein synthesis inhibition counterscreen | hit rate 12% among 300,000 | max response, %; in the data active means max response mostly above about 13%, no sharp cut-off; inactive means mostly below about 14%; further: read at 38.3 µM for the half of the compounds with a filed dose
# Pf growth 48h: Primary qHTS for delayed death inhibitors of the malarial parasite plastid, 48 hour incubation. AID 504832, 2011. P. falciparum luciferase growth in erythrocytes, 48 h. hit rate 5.9% among 310,000. Potency, µM (top dose mostly 28.7 µM), hits mostly inhibitors
#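 Erythrocytes infected with P. falciparum carrying an integrated firefly luciferase reporter (2% hematocrit, 0.1% parasitemia final) were exposed to compounds in RPMI 1640 with 0.5% Albumax at 37 C, 5% CO2. Growth inhibition was scored as reduced luminescence.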
# SARS PLpro yeast: qHTS of Yeast-based Assay for SARS-CoV PLP; Potency, µM (doses to about 32.9 µM), most hits filed as activators; hit rate 0.19% among 330,000; AID 485353, 2010; S. cerevisiae expressing SARS-CoV PLpro, growth rescue; calls by dose curve; further: nearly all actives have a fitted effect of over 55% in size
# Pf growth 96h: Primary qHTS for delayed death inhibitors of the malarial parasite plastid, 96 hour incubation; hit rate 6.9% among 320,000; Potency, µM (highest dose often 28.7 µM), actives largely listed as inhibitors; AID 504834, 2011; P. falciparum luciferase reporter growth, 96 h
#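 Infected RBCs, 2% Hct / 0.05% parasitemia final; luciferase-reporter P. falciparum; cpd 96 h, 37 C, 5% CO2; luciferase detection reagent; luminescence.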
# Numbers stand for hits; . = inactive; ? = inconclusive; / = not tested or not shown; [ ] = another dose, or the depositor's remark. Most compounds without a hit are left out; they make up all but 21% or so of the library. Unless noted, the call rests on the fitted dose curve; in most records, active means well fitted inhibition curve with a large enough effect; inconclusive means small, poorly fitted or top-dose-only effect, or another doubt; inactive means no such curve, though single readings can be large or run the other way.
SMILES,NS1 function inh,Shiga toxin inh,CHX counter,Pf growth 48h,SARS PLpro yeast,Pf growth 96h
O=C(Nc1ccc(F)cc1F)c1ccc2c(=O)n3c(nc2c1)CCC3,/,/,/,.,.,.
CCS(=O)(=O)Nc1ccc(C2=NN(S(C)(=O)=O)C(c3cccs3)C2)cc1 (stereo not drawn),/,.,21,.,.,.
CC(=O)c1ccc(NC(=O)c2ccn(C(=O)OCC(C)C)n2)cc1,.,56,71,.,.,.
Cc1cc(C)nc(-n2nc(C)cc2NC(=O)CN2CCc3ccccc3C2)n1,.,.,.,4.1µM,.,.
CN(C)C1=NC[C@H](Cc2ccccc2)N1CCC1CCCC1,/,/,/,10µM,.,?
COc1ccccc1NC1=C(Cl)C(=O)N(c2ccccc2)C1=O,.,.,.,.,.,.
Cc1cccc(C)c1NC(=O)C1c2cccc[n+]2CC(=O)N1Cc1cccs1 (stereo not drawn),/,.,.,.,.,.[1.15 µM]
O=C(O)c1ccc(NC(=O)c2cn(-c3ccccc3)nc2-c2ccc(F)cc2)cc1,/,94,39,.,.,.
CCOC(=O)CSc1nnc(N)s1,.,.,.,?,.,.
Cc1ccc(-c2nnc(SCC(=O)Nc3nc4c(s3)CCCC4)n2C)cc1,.,.,.,.,.,?
CCN(CC)c1ccc(N)cc1,/,/,/,1.85µM,.,?
COCCOCCn1c(/C=C/c2ccccc2)nc2ccccc21,.,.,20.1,.,.,.
NC(=O)c1nsc(C(=O)N(CC(=O)NC2CCCCC2)Cc2ccc(F)cc2)c1N,.,116,53,.,.,.
Cc1cc(Cl)c(S(=O)(=O)N2CCCCCC2)cc1OCC(=O)NC1CCCCC1,.,.,.,/,.,0.059µM
CC(C)(C)OC(=O)C[C@@H]1C/C=C\C[C@H](CC(=O)N(CCO)Cc2ccccc2)C(=O)N[C@H](C(C)(C)C)COC1=O,/,/,/,/,.,/
O=C(Nc1ccc(NC(=O)c2ccco2)c(Cl)c1)c1ccccc1,.,79,47,.,.,.
COc1ccc(Cl)cc1NC(=O)CN(C)CC(=O)Nc1cc(OC)c(OC)c(OC)c1,.,.,.,15µM,.,?
CN1CCC(Nc2ncc3ncnc(Nc4ccc(F)c(Cl)c4)c3n2)CC1,/,.,.,1.69µM,/,3.38µM
COc1ccc(C(NC(=O)C(C)C)c2c(O)ccc3ccccc23)cc1OC (stereo not drawn),.,.,.,?,/,.
COc1ccc2c(C(=O)NCc3ccc4c(c3)OCO4)c(-c3ccc(S(C)(=O)=O)cc3)sc2c1,/,/,/,/,.,/
COCC1CCCCN1C(=O)c1cccc(OC2CCN(S(C)(=O)=O)CC2)c1 (stereo not drawn),.,.,16,.,.,?
O=C(NCC(c1ccc(F)cc1)N1CCOCC1)c1ccc(-c2ccccc2)cc1 (stereo not drawn),/,/,/,/,.,/
COc1cc([N+](=O)[O-])ccc1N=Nc1c(N)[nH]n(-c2ccccc2)c1=O,/,.,.,.,.,.
Cc1cc(NC(=O)c2ccoc2C)no1,.,.,11.0,.,.,.
Cc1ccc(NC(=O)c2cn(-c3cccc(C)n3)cn2)cc1,.,90,39,.,.,.
SMILES,NS1 function inh,Shiga toxin inh,CHX counter,Pf growth 48h,SARS PLpro yeast,Pf growth 96h
CCc1ccccc1NC(=O)CSc1nc2n[nH]c(C)c2c(=N)n1-c1cccc(OC)c1,.,.,.,13.1µM,.,/
NC12CC3CC(C1)CC(O)(C3)C2,.,.,.,.,.,10µM
CCn1c2ccccc2c2cc(NC(=O)COC(=O)c3ccc(NC(=O)CC#N)cc3)ccc21,/,/,/,.,.,.
COc1ccc2cc(C=O)n(C)c2c1,/,/,/,.,.,?
c1ccc(CCn2cnc3ccccc32)cc1,/,.,29,.,.,.
Clc1ccc(CNc2ccc(N3CCN(Cc4ccccc4)CC3)cc2)cc1,.,.,.,.,.,9.3µM
CCCCSCCCNC(=O)c1cn(CC)c2ccc(S(=O)(=O)N3CCOCC3)cc2c1=O,.,.,.,?,.,?
O=C(NCc1nnc2c(C(F)(F)F)cc(Cl)cn12)c1ccco1,.,.,.,.,.,.
O=c1[nH]c2cc3c(cc2cc1C(c1nnnn1Cc1ccccc1)N1CCN2CCCC2C1)OCCO3 (stereo not drawn),?,.,.,?,.,12µM

# High-throughput results (PubChem BioAssay)
